Experimental data taken from PubChem BioAssay AID485273 (Sanford-Burnham Center for Chemical Genomics, 2010).
Hit rate of the full screen: of about 330,000 compounds, about 1,500 (0.45%) were called active. The list comes from a sample in which actives are over-represented; it also holds similar structures and randomly drawn compounds. Values without a mark were called inactive. Cut-off read from the data, not from the text of the source: active = inhibition above about 45% (passing the limit was not always enough); inconclusive = no clear call, values can overlap the other calls.

What follows are compounds tested against Ubiquitin-conjugating enzyme E2 N (Homo sapiens) (UniProt P61088) (assay: blockers of UBC13 ubiquitin chain synthesis – biochemical, TR-FRET, uHTS, primary screen (AID 485273)). Settings: UBC13 polyubiquitin chain formation, at 20 µM, stronger effect = higher value.
Ubiquitin-conjugating enzyme E2 N (Homo sapiens), sequence (P61088 whole entry, looked up): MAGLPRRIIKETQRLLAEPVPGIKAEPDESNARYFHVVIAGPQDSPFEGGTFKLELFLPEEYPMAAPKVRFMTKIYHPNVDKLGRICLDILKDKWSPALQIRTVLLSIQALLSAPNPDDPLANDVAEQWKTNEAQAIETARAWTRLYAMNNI

| SMILES | inhibition |
| --- | --- |
| Cc1cccc(-c2nc3ccc(C(=O)NCCN4CCN(C)CC4)cc3nc2-c2cccc(C)c2)c1 | 57.2% (active) |
| C=CCNC(=O)/C(=C\c1cccc([N+](=O)[O-])c1)NC(=O)c1ccccc1 | 5.9% |
| S=c1nc2ccccc2c2nc(-c3cccnc3)[nH]n12 | 58.9% (active) |
| C#CCNC(=O)C1=C[C@@H](c2ccccc2)[C@H](CCCO)[C@@H](OCC)O1 | 0.9% |
| CC1CN(C(=O)CCC(=O)NCc2cccnc2)c2ccccc2O1 (configuration not stated) | 2.3% |
| C#CCOCCOCCOCCNc1nc(N2CCN(C(=O)[C@H](C(C)C)n3cc(CCO)nn3)CC2)nc(N2CCN(C(=O)[C@H](C(C)C)n3cc(CCO)nn3)CC2)n1 | -11.8% |
| COC(=O)[C@@H](Cc1ccccc1)NC(=O)NCCc1ccccc1 | 6.5% |
| CCOC(=O)c1ccccc1NC(=O)COC(=O)C(Cc1c[nH]c2ccccc12)NC(C)=O (configuration not stated) | 3.4% |
| CCCCN(CCCC)CCC(O)c1cc2c(Cl)cc(Cl)cc2c2cc(C(F)(F)F)ccc12 (configuration not stated) | 51.7% (active) |
| c1ccc2c(CCN3CCNC[C@H]3Cc3cccc4ccccc34)cccc2c1 | 46.1% (active) |
| COc1cccc(CNS(=O)(=O)c2cc3c(cc2C)n(C)c(=O)c(=O)n3C)c1 | 20% |
| COc1ccccc1C(=O)NC(CCSC)C(=O)NNC(=O)c1csc(N2CCOCC2)n1 (configuration not stated) | 4.2% |
| COc1cccc(OCc2cc(/C=N/NC(=O)c3nc(Cl)c(Cl)c(N)c3Cl)ccc2OC)c1 | -21.4% |
| COc1ccc(C(=O)N(C)CC(O)c2ccccc2)cc1OC1CCN(C(C)=O)CC1 (configuration not stated) | -0.4% |
| O=C(O)/C(=C/c1cccnc1)NC(=O)c1ccccc1 | 7.7% |
| COc1cc(OC)cc(-c2sc3ccc(OC)cc3c2-c2ccc3cc[nH]c3c2)c1 | 9.4% |
| CCOC(=O)c1cccc(NS(=O)(=O)c2c(C(=O)N3CCCCCC3)c(C)n(C)c2C)c1 | 46.1% (active) |
| CN(C)CCCN(C(=O)c1ccc(S(=O)(=O)N2CCCCCC2)cc1)c1nc2cc3c(cc2s1)OCCO3 | 85.8% (active) |
| C#CCOCCOCCOCCNc1nc(N2CCN(C(=O)Cn3cc(CCCCN)nn3)CC2)nc(N2CCN(C(=O)[C@H](CCCCN)n3cc(CCC(=O)O)nn3)CC2)n1 | 3.6% |

| SMILES | inhibition |
| --- | --- |
| Cc1ccc(S(=O)(=O)N(C)c2ccc(OCC(=O)OCC(=O)N(CC#N)c3ccccc3)cc2)cc1 | -0.2% |
| COc1ccc(NC2=CC(=S)NC(C)(C)C2)cc1 | -9.8% |
| COc1ccc(C(=O)Nc2ccc(-n3nncc3C(C)(C)C)cc2)cc1 | -4.8% |
| COc1ccccc1NC(=O)CCN1CCN(c2ccc(Cl)cc2)CC1 | -6% |
| Cc1ccccc1CCNC(=O)C1CCC(=O)N(Cc2ccc(Cl)cc2)C1 (configuration not stated) | 1.4% |
| CC(C)CC1(C(=O)NCc2ccccn2)C=CCN1C(=O)c1ccccc1 (configuration not stated) | 13% |
| CCOC(=O)N1CCN(C(=O)Cc2ccc(-n3c(=S)[nH]c4ccccc4c3=O)cc2)CC1 | 46.3% (active) |
| CC[C@@H](C)[C@@H]1CN([C@@H](C)CN2CCC[C@H]2CN2C(N)=NC[C@H]2C(C)C)C(=N)N1CCc1ccc(Cl)c(Cl)c1 | 50.1% (active) |
| N/C(=N\OC(=O)CCc1ccccc1)c1ccc(Cl)cc1 | 3.8% |
| Cc1c(Cl)cnc(NC(=O)COC(=O)C2CCCC2)c1Cl | 3.7% |
| Cc1cccc(Nc2nc(NCCO)nc(N3CCCC3)n2)c1 | 11.1% |
| CCOC(=O)c1c(S(=O)(=O)Nc2cccc(Cl)c2)c(C)n(C)c1C | -2.9% |
| CCN1C(=S)N[C@@H](CCc2ccccc2)[C@H](C(=O)OC)[C@H]1C | 4.5% |
| CCN(CC)S(=O)(=O)c1ccc2[nH]c(=O)cc(C(=O)N(C)C3CCS(=O)(=O)C3)c2c1 (configuration not stated) | -6.2% |
| Cc1cc2oc3ccc(NCCC4CCCN4C)cc3c(=O)c2cc1C (configuration not stated) | 33.1% |
| O=C(Nc1ccc(F)cc1)C(=O)c1cn(CC(=O)N2CCOCC2)c2ccccc12 | -4.6% |
| CN(c1ccccn1)c1ncnc2[nH]ncc12 | 5.9% |
| OCCn1c(-c2ccccc2)csc1=Nc1ccccc1 | -10.7% |
| CCN(CC(=O)NCc1cccs1)C(=O)c1cccc(S(=O)(=O)Nc2ccccc2OC)c1 | 49.7% (active) |

| SMILES | inhibition |
| --- | --- |
| CC(OC(=O)CN1C(=O)C2CCCCC2C1=O)C(=O)Nc1ncc(Cl)cc1Cl (configuration not stated) | -6.5% |
| CCCCn1c(N)c(N(CCOC)C(=O)c2cccc(OCc3ccccc3)c2)c(=O)[nH]c1=O | 0.1% |
| O=C(NCCc1ccc(F)cc1)c1ccc2nccnc2c1 | -9.4% |
| CCOC(=O)[C@@H]1[C@H]2COc3cc(OC)ccc3[C@@H]2N2C(=O)N(c3cccc(C)c3)C(=O)[C@@]12C | -7.1% |
| COc1cccc(Cn2cnc3c([N+](=O)[O-])c(C)c(C)cc32)c1 | 60.4% (active) |
| O=C(Nc1ccc([N+](=O)[O-])cc1)OCCc1ccccn1 | -7.9% |
| CC(C)Nc1ccc(-n2nc3ccccc3[n+]2[O-])cc1 | 0.3% |
| O=C(Cc1ccc(-n2c(=O)[nH]c3ccccc3c2=O)cc1)N1CCN(c2cccc(Cl)c2)CC1 | -5.1% |
| CCCC[C@@H]1CN=C(N)N1CCc1cccc(F)c1 | 13.5% |
| CC1(C)CC(=O)c2sc(N)nc2C1 | -5.4% |
| CC(C)C[C@H](CO)Nc1nc(N(C)c2cccc(Cl)c2)c2ncn(C(C)C)c2n1 | 24.1% |
| COc1ccc(-n2nnnc2CNC(=O)c2ccc3ccccc3c2)cc1 | -2.4% |
| COc1ccccc1N(C)S(=O)(=O)c1ccc(Cl)c(C(=O)N2CCC(C(N)=O)CC2)c1 | 1.7% |
| COc1ccc(C(C(=O)NC2CCCCC2)N(C(=O)c2snc(C(N)=O)c2N)c2ccccc2OC)cc1 (configuration not stated) | 8.5% |
| CC(Sc1nnnn1C1CCCCC1)C(=O)O (configuration not stated) | -4.9% |
| CCCCNC(=S)N/N=C1\CCCCc2ccccc21 | 0.6% |
| CC1CCCN(C(C(=O)Nc2ccc(C(C)C)cc2)c2ccc3c(c2)OCO3)C1 (configuration not stated) | 9% |
| Cc1ccccc1C(=O)OC1OC(=O)C(Cl)=C1Nc1ccccc1 (configuration not stated) | 78% (active) |
| NC[C@H](Cc1ccccc1)NCCc1cc(C(F)(F)F)cc(C(F)(F)F)c1 | 65.5% (active) |
